# Results taken from PubChem BioAssay (EPA / NIEHS).
# “And” between values parts separate entries of the source, which are not always exact repeats. Identical values can stand only once. Records with an inconclusive call do not appear. The source holds several records for some structures; these can differ, active in one and inactive in another. The source made the active and inactive calls. How the source made its calls, unless noted: active means hit-call score of the fitted dose curve at least 0.9, where 1 is the maximum; inactive means score below 0.9.
# Key:
# [1] = UKN4_HCS_LUHMES_cell_viability: Viability Assessment in the University of Konstanz (UKN) Leist Lab Neurite Outgrowth Assay in human LUHMES cells (UKN4) (AID 2284232)
# Outline: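 LUHMES precursors differentiated 2 days, replated at 30000 cells/well without cAMP/GDNF, then compound-treated 24 h. Viability from Hoechst H-33342 and calcein-AM live staining (30 min) by high-content fluorescence imaging; bidirectional fit versus DMSO.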
# [2] = UKN2_HCS_IMR90_cell_viability: Viability Assessment in the University of Konstanz (UKN) Leist Lab Neural Crest Cell Migration Assay in human induced IMR90 Pluripotent Stem Cells (UKN2) (AID 2284233);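 further: viability of neural crest cells differentiated from IMR90 iPSC measured by calcein-AM fluorescence imaging; cells exposed to compound for 24 h after a 24 h migration phase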
# Outline: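 iPSC-derived (IMR90) neural crest cells seeded around silicone stoppers on PLO/laminin/fibronectin; after 24 h migration in N2-S with EGF/FGF, chemical added for 24 h. Calcein-AM/Hoechst stained 30 min, high-content imaged; bidirectional fit versus DMSO.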
# [3] = CCTE_Mundy_HCI_hNP1_Casp3_7: CCTE's Caspase-Glo 3/7 Assay in human neuroprogenitor cells for Apoptosis, Mundy Lab (AID 2284240)
# Outline: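 Neuroepithelial-lineage stem cells from WA09 embryonic cells were treated with chemicals after 40–44 h of culture. Twenty-four hours later, caspase-3/7 activation was detected luminescently after a 30 min room-temperature reagent step, with DMSO as baseline.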
# [4] = CCTE_Mundy_HCI_hNP1_CellTiter: CCTE's Cell Titer-Glo 2 Assay in human neuroprogenitor cells for Viability, Mundy Lab (AID 2284241; active means hit-call score of the fitted dose curve at least 0.9, where 1 is the maximum;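 on AC50: a hit is a drop in ATP luminescence versus DMSO meaning reduced viability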)
# Outline: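 Measures ATP content in human neural progenitors derived from WA09 embryonic cells. Read-out at 26.5 hours after dosing, with DMSO serving as the negative control and baseline.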
# [5] = read-out: Vascular cell adhesion molecule 1 (VCAM1), VCAM1 (gene 7412); assay: BSK_MyoF_VCAM1: BioMAP Diversity Plus: MyoF Assay for Vascular cell adhesion molecule 1 (VCAM1) Biomarker Activity (AID 2284231); settings: primary human lung fibroblasts
# Outline: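 Primary human lung fibroblasts were dosed with test chemical for 24 h, then cell-surface VCAM-1 was measured by ELISA. Activity was fitted in the positive direction against DMSO as negative control and baseline.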
# [6] = CCTE_Mundy_HCI_Cortical_NOG_NeuronCount: CCTE's Neurite Outgrowth Assay in rat cortical cells for Neuron Count, Mundy Lab (AID 2284236; active means hit-call score of the fitted dose curve at least 0.9, where 1 is the maximum;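 further: neurons counted by imaging betaIII-tubulin and Hoechst stained cortical cells; cells exposed to compound for about 48 hours before fixation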)
# Outline: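 Read-out: neuron number by high-content imaging of betaIII-tubulin (Alexa Fluor-488) and Hoechst-labelled rat primary cortical cells.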
# [7] = read-out: Collagen I, COL1A1 (gene 1277); assay: BSK_MyoF_CollagenI: BioMAP Diversity Plus: MyoF Assay for Collagen I Biomarker Activity (AID 2284238); settings: primary human lung fibroblasts
# Outline: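 Human lung fibroblasts were exposed to test chemical for 24 h, then Collagen I was quantified by ELISA. Activity was fitted in the increasing direction against DMSO as the negative control and baseline.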
# [8] = read-out: Collagen III, COL3A1 (gene 1281); assay: BSK_MyoF_CollagenIII: BioMAP Diversity Plus: MyoF Assay for Collagen III Biomarker Activity (AID 2284239); settings: primary human lung fibroblasts
# Outline: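 Human lung fibroblasts were dosed with chemicals and, 24 hours later, collagen III was measured by ELISA. Activity was fitted in the positive direction against the DMSO negative-control baseline.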
# [9] = CCTE_Mundy_HCI_Cortical_Synap_Neur_Matur_NeuronCount: CCTE's Synaptogenesis and Neurite Maturation Assay in rat cortical cells for Neuron Count, Mundy Lab (AID 2284242; active means hit-call score of the fitted dose curve at least 0.9, where 1 is the maximum;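 on AC50: hits reduce neuron count versus DMSO baseline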)
# Outline: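 Rat primary cortical cells, AraC added at DIV 5, dosed with media change from DIV 7 to DIV 12. Fixed, Hoechst-stained and immunolabelled for MAP2 and synaptophysin; neuron number counted by high-content imaging, loss fitted versus DMSO.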
# [10] = read-out: Interleukin 17F (IL17F), IL17F (gene 112744); assay: BSK_BT_xIL17F: BioMAP Diversity Plus: BT Assay for Interleukin 17F (IL17F) Biomarker Activity (AID 2284243); settings: primary human B cells with PBMC
# Outline: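 B cell/PBMC co-culture (human primary), 24 h compound exposure; sIL-17F by Luminex xMAP; gain-of-signal fit vs DMSO baseline.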
# [11] = read-out: Actin alpha 1 (ACTA1), ACTA1 (gene 58); assay: BSK_MyoF_ACTA1: BioMAP Diversity Plus: MyoF Assay for Actin alpha 1 (ACTA1) Biomarker Activity (AID 2284244); settings: primary human lung fibroblasts
# Outline: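 Human lung fibroblast (MyoF system) cultures dosed with test chemical; alpha-SMA measured by ELISA 24 h after dosing, normalized to DMSO control. Cytotoxicity tracked in parallel cultures by SRB total-protein staining.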
# [12] = read-out: Interleukin 2 (IL2), IL2 (gene 3558); assay: BSK_BT_xIL2: BioMAP Diversity Plus: BT Assay for Interleukin 2 (IL2) Biomarker Activity (AID 2284245); settings: primary human B cells with PBMC
# Outline: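 Human B cell plus PBMC co-culture, 24 h after chemical dosing; secreted IL-2 quantified by Luminex xMAP multiplex, fitted for signal gain against DMSO baseline.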
# [13] = read-out: Basic fibroblast growth factor (bFGF), FGF2 (gene 2247); assay: BSK_MyoF_bFGF: BioMAP Diversity Plus: MyoF Assay for Basic fibroblast growth factor (bFGF) Biomarker Activity (AID 2284246); settings: primary human lung fibroblasts
# Outline: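 Human lung fibroblast cultures were dosed and measured 24 h later in 96-well format. bFGF biomarker levels quantified by ELISA, with activity fitted in the positive direction against DMSO.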
# [14] = read-out: Collagen IV, COL4A1 (gene 1282); assay: BSK_MyoF_CollagenIV: BioMAP Diversity Plus: MyoF Assay for Collagen IV Biomarker Activity (AID 2284247); settings: primary human lung fibroblasts
# Outline: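 Primary human lung fibroblasts (MyoF system) dosed 24 h; Collagen IV measured by ELISA. Activity fitted in positive direction against DMSO; cytotoxicity tracked by SRB total-protein staining in parallel cultures.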
# [15] = read-out: Monokine induced gamma interferon (MIG), CXCL9 (gene 4283); assay: BSK_KF3CT_MIG: BioMAP Diversity Plus: KF3CT Assay for Monokine induced gamma interferon (MIG) Biomarker Activity (AID 2284248); settings: primary human keratinocytes with fibroblasts
# Outline: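 Human keratinocyte plus foreskin fibroblast primary co-culture dosed with test chemical for 24 h; MIG level measured by ELISA and fitted in the positive direction against DMSO as baseline.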
# [16] = read-out: Vascular cell adhesion molecule 1 (VCAM1), VCAM1 (gene 7412); assay: BSK_BF4T_VCAM1: BioMAP Diversity Plus: BF4T Assay for Vascular cell adhesion molecule 1 (VCAM1) Biomarker Activity (AID 2284249); settings: primary human bronchial epithelial cells with fibroblasts
# Outline: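 Human bronchial epithelial cell and dermal fibroblast co-culture exposed 24 h. VCAM-1 measured by ELISA; parallel SRB total-protein staining for cytotoxicity. Fitted in positive direction relative to DMSO.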
# [17] = read-out: Collagen I, COL1A1 (gene 1277); assay: BSK_hDFCGF_CollagenI: BioMAP Diversity Plus: hDFCGF Assay for Collagen I Biomarker Activity (AID 2284250); settings: primary human foreskin fibroblasts
# Outline: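 Primary human foreskin fibroblasts exposed to chemical for 24 h; Collagen I levels measured by ELISA. Cytotoxicity checked by SRB total-protein staining in parallel cultures.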
# [18] = read-out: Interferon-inducible T-cell alpha chemoattractant (ITAC), CXCL11 (gene 6373); assay: BSK_hDFCGF_ITAC: BioMAP Diversity Plus: hDFCGF Assay for Interferon-inducible T-cell alpha chemoattractant (ITAC) Biomarker Activity (AID 2284251); settings: primary human foreskin fibroblasts
# Outline: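 ELISA readout of I-TAC after 24 h chemical exposure; human dermal foreskin fibroblast primary cells. Positive-direction fitting vs DMSO baseline. Parallel SRB total-protein staining (0.1% SRB after 10% TCA fixation, 560 nm) flags cytotoxicity.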
# [19] = TAMU_PeakParms_SingleDonor1434_QT: Texas A&M University (TAMU) 1.5-hr Human Induced Pluripotent Stem Cell (iPSC)-derived Cardiomyocytes Calcium (Ca+2) Flux Assay for Cardiotoxicity: QT (decay-rise ratio) (AID 2284235; active means hit-call score of the fitted dose curve at least 0.9, where 1 is the maximum)
# Outline: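 iPSC-derived cardiomyocytes (single donor 1434) dosed at 0.2, 1, 10, 100 uM final in 0.5% DMSO, 90 min at 37C. Ca2+ flux fluorescence decay/rise ratio; EC05 (5% increase versus DMSO) as POD, excluding beat-arrest and severe-notch data.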
# [20] = TAMU_HCS_1.5hr_SingleDonor1434_Cytotoxicity: Cytotoxicity Assessment using High-content Screening (HCS) Fluorescent Imaging for the Texas A&M University (TAMU) 1.5-hr Human Induced Pluripotent Stem Cell (iPSC)-derived Cardiotoxicity Assay (AID 2284234; active means hit-call score of the fitted dose curve at least 0.9, where 1 is the maximum)
# Outline: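 Human iPSC-derived cardiomyocytes dosed at 0.2, 1, 10, 100 uM final (0.5% DMSO) for 90 min at 37 C. Hoechst 33342-stained nuclei counted by 10x high-content imaging; POD is EC10, a 10% drop in total cell count versus DMSO.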
compound,measurement,setting,value
O=[N+]([O-])/N=C1\NCCN1Cc1ccc(Cl)nc1,outcome,[1],inactive
same,outcome,[2],inactive
same,outcome,[3],inactive
same,outcome,[4],inactive
O=S(=O)(O)C(F)(F)C(F)(F)C(F)(F)C(F)(F)C(F)(F)C(F)(F)C(F)(F)C(F)(F)F,outcome,[5],inactive
same,AC50,[1],20.4 µM (active)
same,outcome,[6],inactive
same,outcome,[7],inactive
same,outcome,[8],inactive
same,outcome,[3],inactive
same,outcome,[4],inactive
same,outcome,[9],inactive
same,outcome,[10],inactive
same,outcome,[11],inactive
same,outcome,[12],inactive
same,outcome,[13],inactive
same,outcome,[14],inactive
same,outcome,[15],inactive
same,outcome,[16],inactive
same,outcome,[17],inactive
same,AC50,[18],30 µM (active) and 38.1 µM (active)
same,outcome,[18],inactive
CN1CSC(=S)N(C)C1,outcome,[19],inactive
CC[C@H](C)[C@H]1O[C@]2(C=C[C@@H]1C)C[C@@H]1C[C@@H](C/C=C(\C)[C@@H](O[C@H]3C[C@H](OC)[C@@H](O[C@H]4C[C@H](OC)[C@@H](O)[C@H](C)O4)[C@H](C)O3)[C@@H](C)/C=C/C=C3\CO[C@@H]4[C@H](O)C(C)=C[C@@H](C(=O)O1)[C@]34O)O2 (tested in a mixture with another compound),AC50,[2],7.09 µM (active)
same,AC50,[6],13.3 µM (active)
same,AC50,[3],3.64 µM (active)
same,AC50,[4],3.34 µM (active)
same,AC50,[9],1.55 µM (active)
CCOCN(C(=O)CCl)c1c(C)cccc1CC,AC50,[20],81.6 µM (active)
O=C(O)C(F)(F)C(F)(F)C(F)(F)C(F)(F)C(F)(F)C(F)(F)C(F)(F)F,outcome,[5],inactive
same,AC50,[1],89.4 µM (active)
same,outcome,[2],inactive
same,outcome,[6],inactive
same,outcome,[7],inactive
same,outcome,[8],inactive
same,outcome,[3],inactive
same,outcome,[9],inactive
same,outcome,[10],inactive
same,outcome,[11],inactive
same,outcome,[12],inactive
same,outcome,[13],inactive
same,AC50,[14],31.6 µM (active) [middle of 4 runs]
same,outcome,[15],inactive
same,outcome,[16],inactive
same,outcome,[17],inactive
same,outcome,[18],inactive
O=C(O)COc1ccc(Cl)cc1Cl,outcome,[2],inactive
same,outcome,[6],inactive
same,outcome,[3],inactive
same,outcome,[4],inactive
COP(=O)(OC)OC=C(Cl)Cl,outcome,[2],inactive
same,outcome,[6],inactive
same,outcome,[3],inactive
same,outcome,[4],inactive
same,AC50,[9],81.4 µM (active)
COP(=S)(OC)Oc1ccc([N+](=O)[O-])cc1,outcome,[1],inactive
same,AC50,[6],2.98 µM (active)
same,outcome,[3],inactive
same,outcome,[4],inactive
same,AC50,[9],22.1 µM (active)
O=S1OCC2C(CO1)C1(Cl)C(Cl)=C(Cl)C2(Cl)C1(Cl)Cl (stereo not drawn),AC50,[1],18.7 µM (active)
same,AC50,[2],14.8 µM (active)
same,outcome,[20],inactive
same,outcome,[19],inactive
same,AC50,[6],25.2 µM (active)
same,AC50,[3],19.4 µM (active)
same,AC50,[4],12 µM (active)
same,AC50,[9],22.5 µM (active)
CC1(c2ccc(Oc3ccccc3)cc2)OC(=O)N(Nc2ccccc2)C1=O (stereo not drawn),outcome,[2],inactive
same,AC50,[6],23.8 µM (active)
same,outcome,[3],inactive
same,AC50,[4],10.9 µM (active)
same,AC50,[9],10.9 µM (active)
CNC(=O)CSP(=S)(OC)OC,outcome,[3],inactive
same,outcome,[4],inactive
same,AC50,[9],50 µM (active)
same,outcome,[9],inactive
CC1(C)C(C=C(Cl)Cl)C1C(=O)OC(C#N)c1ccc(F)c(Oc2ccccc2)c1 (stereo not drawn),outcome,[2],inactive
same,AC50,[6],49.9 µM (active)
same,outcome,[6],inactive
same,AC50,[3],31.3 µM (active)
same,outcome,[3],inactive
same,outcome,[4],inactive
same,AC50,[9],49.9 µM (active)
CCC(C)(C)C(=O)OC1=C(c2ccc(Cl)cc2Cl)C(=O)OC12CCCCC2,outcome,[1],inactive
same,outcome,[3],inactive
same,outcome,[4],inactive
same,outcome,[9],inactive
ClC1C(Cl)C(Cl)C(Cl)C(Cl)C1Cl (stereo not drawn),AC50,[5],16.3 µM (active) and 261 nM (active)
same,outcome,[1],inactive
same,outcome,[2],inactive
same,AC50,[7],25.5 µM (active)
same,outcome,[7],inactive
same,AC50,[8],30.3 µM (active)
same,outcome,[8],inactive
same,AC50,[10],20 µM (active)
same,outcome,[10],inactive
same,AC50,[11],28.5 µM (active)
same,outcome,[11],inactive
same,AC50,[12],31.9 µM (active)
same,outcome,[12],inactive
same,outcome,[13],inactive
same,outcome,[14],inactive
CC(C)N(C(=O)COc1nnc(C(F)(F)F)s1)c1ccc(F)cc1,outcome,[1],inactive
same,outcome,[2],inactive
same,outcome,[6],inactive
same,outcome,[3],inactive
same,outcome,[4],inactive
